Inconclusive results are not listed. Where a call stands in place of a potency, no number is given. Values without a mark were called inactive. Active and inactive are the calls of the source. Calls follow the shape of the full dose curve.
Test: qHTS assay to identify small molecule agonists or antagonists of the thyroid stimulating hormone receptor (TSHR) signaling pathway - wild type cell line counter screen (AID 1259384)
Settings: HEK293 wild type, cAMP HTRF counter-screen; series mostly up to 92.4 µM
From the text: U.S. Tox21 Program National Center for Advancing Translational Sciences [NCATS] NIH Chemical Genomics Center [NCGC] U.S. Environmental Protection Agency [EPA] National Institutes of Environmental Health Sciences [NIEHS] National Toxicology Program [NTP] U.S. Food and Drug Administration [FDA] Tox21 Assay Overview: TSHR is the receptor for thyrotropin (thyroid stimulating hormone or TSH), a member of the glycoprotein hormone family. TSH is released by the anterior pituitary gland and is the main regulator of thyroid gland growth and development. Upon binding circulating thyrotropin, a G-protein signal cascade activates adenylyl cyclase and […] cAMP concentration is increased. cAMP is a key second messenger involved extensively in cellular signal transduction pathways associated with the majority of G-protein coupled receptors (GPCRs). The activation of these GPCRs by neurotransmitters, lipids, nucleotides, peptides and hormones results in the activation or the inhibition of plasma membrane-bound adenylate cyclase through heterotrimeric G-proteins. A cell-based TSHR-Hek293 assay can be used to identify TSHR agonists. To eliminate the false positive compounds identified from screening a cell-based TSHR-Hek293 cell line, cAMP assay in a wild type Hek293 cells was used as a counter screening.
Tox21 Assay Protocol Summary: Hek293 cells (wild type) were dispensed at 800 cells/4 uL/well in 1536-well white plates using a Multidrop dispenser. After the assay plates were incubated at a 37 C/5% CO2 incubator for 18 hrs, 23 nL of compounds dissolved in DMSO, positive controls or DMSO only was transferred to the assay plate by a pin tool, followed by 1 ul medium containing Ro20-1724. After 30 min of incubation at room temperature, 2.5 ul/well of cAMP-d2 and 2.5 ul/well of anti-cAMP-cryptate were added respectively into the assay plates using a Flying Reagent Dispenser. The plates were incubated at room temperature for 1 hr. The fluorescence intensity in the plates was measured using an Envision plate reader. Each test compound was measured at 15 concentrations and in triplicates.
With `CC(C)c1ccc2c(C(C)C)cc(C(C)C)c(S(=O)(=O)O)c2c1` the Potency was “inactive”.
In the case of `CC(=O)N(CC(=O)N(C)C)c1ccccc1`, the Potency was “inactive”.
In the case of `Cc1ccc2c(ccc3ccccc32)c1`, the Potency was “inactive”.
In the case of `CC1(C)[C@H]2CC[C@]1(C)[C@H](O)C2`, the Potency was “inactive”.
With `C#CCOC(=O)[C@@H](C)Oc1ccc(Oc2ncc(Cl)cc2F)cc1` the Potency was “inactive”.
In the case of `NC(N)=NN=C(/C=C/c1ccc([N+](=O)[O-])o1)/C=C/c1ccc([N+](=O)[O-])o1`, the Potency was “inactive”.
In the case of `CCOC(=O)[C@H](CCc1ccccc1)N[C@H]1CCc2ccccc2N(CC(=O)O)C1=O`, the Potency was “inactive”.
With `Cc1ncsc1CCO` the Potency was “inactive”.
For `O=C(Nc1ccccc1)OCC(CN1CCCCC1)OC(=O)Nc1ccccc1` (stereo not given), the Potency was “inactive”.
With `O=S1(=O)N=C(O)c2ccccc21` the Potency was “inactive”.
With `O=[N+]([O-])c1cccc(Cl)c1Cl` the Potency was “inactive”.
With `CC1(C)CCC(C)(C)c2cc(NC(=O)c3ccc(C(=O)O)cc3)ccc21` the Potency was “inactive”.
In the case of `O=C=NC1CCC(CC2CCC(N=C=O)CC2)CC1` (stereo not given), the Potency was “inactive”.
For `FC(F)(F)C(F)(F)C(F)(F)C(F)(F)C(F)(F)C(F)(F)CCI`, the Potency was “inactive”.
With `CCCCOc1ccc(CC(=O)NO)cc1` the Potency was “inactive”.
With `COc1ccc([C@@H]2Sc3ccccc3N(CCN(C)C)C(=O)[C@@H]2OC(C)=O)cc1` the Potency was “inactive”.
For `N#CCCNCCC#N`, the Potency was “inactive”.
With `c1ccc(-c2nc[nH]c2-c2ccccc2)cc1` the Potency was “inactive”.
In the case of `CCCCOC(=O)/C=C\C(=O)OCCCC`, the Potency was “inactive”.
In the case of `Cl/C(=C\n1cncn1)c1ccc(Cl)cc1Cl`, the Potency was “inactive”.
With `Nc1ccc(C(=O)Nc2ccccc2N)cc1` the Potency was “inactive”.
For `O=C(CC(=O)c1ccccc1)c1ccccc1`, the Potency was “inactive”.
With `O=S1(=O)c2cccc3cccc(c23)N1CCCN1CCN(c2ccc(F)cc2)CC1` the Potency was “inactive”.
In the case of `O=C(CCN1CCN2CCCC2C1)N1c2ccccc2Sc2ccc(Cl)cc21` (stereo not given), the cAMP activity change was -1.23% [at 18.9 µM, hits give high values].
With `CCOC(=O)C1=C(C)NC(C)=C(C(=O)OC)C1c1cccc([N+](=O)[O-])c1` (stereo not given) the Potency was “inactive”.
With `CCCCCCCCCCCCCCCBr` the Potency was “inactive”.
For `O=C1[C@H](CC[C@H](O)c2ccc(F)cc2)[C@@H](c2ccc(O)cc2)N1c1ccc(F)cc1`, the Potency was “inactive”.
In the case of `CCCCC(CC)(CO)CO`, the Potency was “inactive”.
With `CC(C)(C)c1ccc(S)cc1` the Potency was “inactive”.
For `Nc1cnn([C@@H]2O[C@H](CO)[C@@H](O)[C@H]2O)c(=O)n1`, the Potency was “inactive”.
In the case of `C=C(C)C(=O)OCCOc1ccccc1`, the Potency was “inactive”.
With `C=C(C)C(=O)OC(C)C` the Potency was “inactive”.
In the case of `CCCOc1ccc2nc(NC(=O)OC)[nH]c2c1`, the Potency was “inactive”.
With `Cc1c(Cn2ccnc2)c2ccccc2n1CCC(=O)O` the Potency was “inactive”.
For `Oc1ccc(C(O)CNCCCCCCNCC(O)c2ccc(O)c(O)c2)cc1O` (stereo not given), the Potency was 6.19 µM (active).
For `COc1cc(C(C)(C)C)c(O)c(C(C)(C)C)c1`, the Potency was “inactive”.
In the case of `CCCCCCCC/C=C\CCCCCCCC(N)=O`, the Potency was “inactive”.
For `CC(C)(C)c1cc(O)c(C(C)(C)C)cc1O`, the Potency was “inactive”.
For `COC(Cc1ccccc1)OC`, the Potency was “inactive”.
With `CCc1nn(C2CCCCC2)c2cc(C3(C#N)CCC(C(=O)O)CC3)ccc12` (stereo not given) the Potency was “inactive”.
Potency is read from the fitted curve at half-maximal effect.
